± gives the standard deviation.

The experiment has as its system EfPiwi piRISC loaded with piRNA #1 (26 nt). Put plainly: pre-steady-state target cleavage rate (min^-1); auxiliary factor: 500 nM Ephydatia muelleri Gtsf1; guide: piRNA #1 5'p-UGAGGUAGUAGGUUGUAUAGUAUCCA; MIWI and MILI are mouse PIWI proteins and EfPiwi is from a freshwater sponge; tags in brackets are library labels; higher = faster piRNA-guided slicing of the target. As to the method: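 Cleave-'n-Seq: a library of target RNAs (target site in constant flanks) at […] was incubated with 1 nM active freshwater sponge Ephydatia fluviatilis Piwi piRISC (synthetic 5'-monophosphorylated piRNA guide) with or without 500 nM EmGtsf1 at 33 °C for 1 min to 16 h. Uncleaved targets were sequenced and the pooled three trials fitted to a burst-and-steady-state model to give the pre-steady-state cleavage rate (min^-1). Sequence is the target site only. Fits with R² ≤ 0 are excluded.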
With GGAGAGCAUUCUAUACAACCUACUACCUCA, the “pre-steady-state target cleavage rate” value turned out to be 0.0192 ± 0.01. With GGAGACGAUACCAUACAACCUACUACCUCA, the “pre-steady-state target cleavage rate” value was 0.124 ± 0.045. Consider GGAGUGGAUACUAUACAACCUACUAGCUGA, for which the “pre-steady-state target cleavage rate” value worked out at 0.00461 ± 0.0027. As for GGAGACGAUACUAUACAACCUACUGACCUCA, the “pre-steady-state target cleavage rate” value is 0.00338 ± 0.0017. For the sequence GGAGUGGAUACUAUACAACCUAGUAGCUCA, the “pre-steady-state target cleavage rate” value worked out at 0.00485 ± 0.0018. For GGAGACGAUACUAUACAACUUACUACCUCA, the “pre-steady-state target cleavage rate” value is 0.0183 ± 0.0077. With GGAGACCAUACUAUACAACCUAACUACCUCA, the “pre-steady-state target cleavage rate” value was determined as 0.00707 ± 0.0033. Under GGAGAGGAUACAAUACAUCCUACUACCUCA stands 0.00771 ± 0.0035; under GGAGAGGAUACUAUUCAACCUACUACGUCA, 0.00309 ± 0.0023. Under GGAGAGGCUACUAUACAACCUACUACCUCA stands 0.0629 ± 0.022.

As to GGAGACCUAUCUAUAACAACCUACUACCUCA, the “pre-steady-state target cleavage rate” value came out at 0.00453 ± 0.0037. As to GGAGACCUAUCUAUACAACCUAUUACCUCA, the “pre-steady-state target cleavage rate” value stood at 0.00466 ± 0.0039. As to GGAGACCUUACUAGACAACCUACUACCUCA, the “pre-steady-state target cleavage rate” value came out at 0.0104 ± 0.0051.

In the case of GGAGACGAUACUAUACUACCUACUUCCUCA, the “pre-steady-state target cleavage rate” value stood at 0.00224 ± 0.0016. Regarding GGAGAGGAUACUAUACAACCUACUCCUCA, the “pre-steady-state target cleavage rate” value came out at 0.00473 ± 0.0025. In the case of GGAGACGAUACUAUACAACCUACCACCUCA, the “pre-steady-state target cleavage rate” value is 0.00631 ± 0.0033. Regarding GGAGACGAUACUAAACAACCUACUACGUCA, the “pre-steady-state target cleavage rate” value is 0.00304 ± 0.003. For the sequence GGAGACGUUACUAUACAUCCUACUACCUCA, the “pre-steady-state target cleavage rate” value came out at 0.00676 ± 0.003. With GGAGUGGAUAGUAUACAACCUACUAGCUCA, the “pre-steady-state target cleavage rate” value is 0.00291 ± 0.0018. Under GGAGAGGAUAGUAUACAACCUAGUACCUCA stands 0.00231 ± 0.002. Regarding GGAGUGGAUACUAUACUACCUACUACGUCA, the “pre-steady-state target cleavage rate” value stood at 0.00245 ± 0.0017. In the case of GGAGACCUGACUAUACAACCUACUACCUCA, the “pre-steady-state target cleavage rate” value is 0.0243 ± 0.01. As for GGAGAGGAUACUAUACAACUACUACCUCA, the “pre-steady-state target cleavage rate” value is 0.00869 ± 0.0042.

For GGAGAGGAUACUAUACAACCUACUAGCCUCA, the “pre-steady-state target cleavage rate” value was 0.00421 ± 0.0018. For the sequence GGAGUGGAUACUAUACAACCAACUUCCUCA, the “pre-steady-state target cleavage rate” value was 0.00287 ± 0.0019.

As to GGAGAGGAAUGUAUACAACCUACUACCUCA, the “pre-steady-state target cleavage rate” value was 0.0061 ± 0.0042. Take GGAGAGGAUACUAUACAACCUACGACCUCA: the “pre-steady-state target cleavage rate” value amounted to 0.00309 ± 0.0016. Under GGAGACCAAAGUAUACAACCUACUACCUCA stands 0.0166 ± 0.0082; under GGAGUGGAUACUAUACAACCUUCUACGUCA, 0.00426 ± 0.0016. Turning to GGAGACCAUACUAUACAACCUACUACGUCA, the “pre-steady-state target cleavage rate” value was 0.0053 ± 0.0015.

In the case of GGAGACGAUACUAUACAACCUACUACCUUA, the “pre-steady-state target cleavage rate” value came out at 0.224 ± 0.068. Take GGAGUGGAUACUAAACAACCUUCUACCUCA: the “pre-steady-state target cleavage rate” value was 0.00385 ± 0.0026. Consider GGAGACCAUACUAUACAACCUUACUACCUCA, for which the “pre-steady-state target cleavage rate” value amounted to 0.00561 ± 0.0036. As for GGAGUGUGAUACUAUACAACCUACUACCUCA, the “pre-steady-state target cleavage rate” value came out at 0.0158 ± 0.0069. On to GGAGUGGAUACUAUAGAAGCUACUACCUCA, for which the “pre-steady-state target cleavage rate” value amounted to 0.00277 ± 0.0019. For the sequence GGAGACCAUACUAUACAACCUAGCUACCUCA, the “pre-steady-state target cleavage rate” value stood at 0.00373 ± 0.0029. Take GGAGAGGAUACUAUACUACCUUCUACCUCA: the “pre-steady-state target cleavage rate” value amounted to 0.00328 ± 0.0026. For GGAGACGAUAUUAUACAACCUACUACCUCA, the “pre-steady-state target cleavage rate” value amounted to 0.00616 ± 0.0034. As for GGAGACGAUACUAUACAAGCUACUUCCUCA, the figure is 0.00404 ± 0.0021; as for GGAGACCAUACUAUACAACCUACUACACUCA, 0.00487 ± 0.0033.

The record behind these values is the supplement of paper PMC10338343.
